Results reported in PubChem BioAssay AID743156 (Broad Institute, 2013).
The list shows a part of the results. A number with no mark means an inactive call.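 Rule for the calls: active = mean inhibition across replicates of at least 20% with every single replicate also at 20% or more; inconclusive = mean inhibition at least 20% but some replicate falls below 20%; inactive = mean inhibition under 20% and not all replicates reach it.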

System: PglD UDP-4-amino-sugar N-acetyltransferase (Campylobacter jejuni)
Experiment: inhibition of C. jejuni PglD N-acetyltransferase – biochemical, DTNB absorbance, single point, cherry-picked samples, confirmation (AID 743156);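 note: initial rate of CoA release by acetyl transfer from AcCoA to the UDP-4-amino sugar; 0% = median of neutral control wells and 100% = median of positive control wells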
Conditions: Purified C. jejuni PglD, DTNB absorbance 412 nm; at 20 µM; hits give high values

## c1ccc2sc(N3CCNCC3)nc2c1
  inhibition: 8.98%
